Source: PubChem BioAssay (EPA / NIEHS)
Records with an inconclusive call do not appear. The source made the active and inactive calls. Rule for the calls: active = hit-call score of the fitted dose curve at least 0.9, where 1 is the maximum; inconclusive = response in the unintended direction; inactive = score below 0.9.

target: human RAR-related Orphan Receptor gamma (RORg), RORC (gene 6097) (UniProt P51449); assay: ATG_RORg_TRANS: Attagene TRANS-FACTORIAL HepG2 Assay for human RAR-related Orphan Receptor gamma (RORg) (AID 2283011)
How it was run: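 HepG2 cells transiently transfected with GAL4-UAS reporter units and chimeric RORg-Gal4 construct; after 24 h chemical exposure, reporter mRNA measured by RT-PCR with fluorescent capillary electrophoresis, gain of signal fitted against DMSO.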

Sequence of human RAR-related Orphan Receptor gamma (RORg), RORC (gene 6097) (P51449 whole entry, looked up, the tested form may be a part): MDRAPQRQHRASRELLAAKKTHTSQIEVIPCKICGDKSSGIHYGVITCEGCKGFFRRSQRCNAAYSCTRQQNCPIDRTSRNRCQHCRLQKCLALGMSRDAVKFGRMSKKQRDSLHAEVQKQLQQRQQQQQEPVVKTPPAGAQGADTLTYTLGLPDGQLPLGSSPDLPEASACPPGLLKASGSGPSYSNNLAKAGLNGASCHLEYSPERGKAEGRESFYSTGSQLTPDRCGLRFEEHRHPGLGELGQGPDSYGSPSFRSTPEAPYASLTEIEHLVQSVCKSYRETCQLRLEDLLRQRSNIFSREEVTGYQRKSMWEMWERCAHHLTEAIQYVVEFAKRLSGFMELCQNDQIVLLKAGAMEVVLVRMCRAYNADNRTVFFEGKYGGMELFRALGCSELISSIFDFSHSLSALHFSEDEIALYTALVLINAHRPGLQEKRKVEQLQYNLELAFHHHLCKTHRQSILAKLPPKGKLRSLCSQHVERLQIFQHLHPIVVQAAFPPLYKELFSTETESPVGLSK

**Q.** For COc1cc(S(=O)(=O)O)c(C)cc1N=Nc1c(O)ccc2cc(S(=O)(=O)O)ccc12, which outcome is on record?
**A.** inactive

**Q.** With CN1CCCC1=O as the compound, how does the outcome read?
**A.** inactive

**Q.** NS(=O)(=O)c1cc2c(cc1Cl)NCNS2(=O)=O was tested. Which outcome did it give?
**A.** inactive

**Q.** With CC=Cc1ccc(O)c(OC)c1 as the compound, how does the outcome read?
**A.** inactive

**Q.** How did the outcome turn out when CCOc1ccc2c(c1)C(C)=CC(C)(C)N2 was run?
**A.** inactive

**Q.** With CNC(=O)[C@H]1O[C@@H](n2cnc3c(NCc4cc(Cl)ccc4OCc4cc(C)no4)ncnc32)[C@H](O)[C@@H]1N as the compound, how does the outcome read?
**A.** inactive

**Q.** For CCCCc1ccc2c(n1)[C@@H](c1ccc(OC)cc1C[C@H](C)C(=O)O)[C@H](C(=O)O)[C@H]2c1ccc2c(c1)OCO2, which outcome is on record?
**A.** inactive

**Q.** Which outcome does the source give for CC(=O)OC/C=C(\C)CCC=C(C)C here?
**A.** inactive

**Q.** With Cc1cc(NC(=O)C(=O)O)cc(C)c1Oc1ccc(O)c2c1CCC2 as the compound, how does the outcome read?
**A.** inactive

**Q.** How did the outcome turn out when FC(F)(F)C(F)(F)C(F)(F)C(F)(F)C(F)(F)C(F)(F)CCI was run?
**A.** inactive
